Records with an inconclusive call do not appear. Active and inactive are the calls of the source. Calls follow the shape of the dose curve; as a rule, active = well fitted curve in the direction sought with a large enough effect; inconclusive = small, poorly fitted or top-dose-only effect, or another doubt; inactive = no such curve, though single readings can be large; an effect the other way counts as inactive or inconclusive.

In assay [1] the test system is Zika virus NS2B-NS3 protease. As to the kind of experiment: Primary screen GU AMC qHTS for Zika virus inhibitors (AID 1347154). Also: nearly all actives have a fitted effect of over 70% in size. Also: potency is read from the fitted curve at half-maximal effect. The settings on record: Zika NS2B-NS3 unlinked protease, AMC fluorogenic substrate; series mostly up to 54.1 µM. Put shortly:
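Unlinked Zika NS2B hydrophilic domain–NS3 protease complex at 25 nM in 10 mM Tris-HCl pH 8.0, 0.01% Tween 20, with an AMC peptide substrate. Fluorescence change (340/450 nm) over 15 min at room temperature, normalized to controls, fitted to 4-parameter Hill.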
On the technique in general: qHTS replaces the single test concentration by a dilution series.

Assay [2] addresses Protein phosphatase 1D (Homo sapiens) (UniProt O15297). As to the kind of experiment: Rhodamine-PBP qHTS Assay for Modulators of WT P53-Induced Phosphatase 1 (WIP1) (AID 1347425). Particulars: recombinant WIP1, Rhodamine-PBP phosphate fluorescence, real-time; series mostly up to 57.5 µM. The essentials:
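Read-out: Rhodamine-PBP fluorescence (ex 525/em 598 nm) for released Pi, read each minute for 11 min after adding 10 uM VEPPL-pS-QETFS; signal taken as f1 minus pre-substrate f0. Enzyme 5 nM WIP1 with 1 hr room-temperature compound preincubation.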

The subject of assay [3] is Zika virus NS2B-NS3 protease (unlinked complex). Put plainly: Primary screen GU Rhodamine qHTS for Zika virus inhibitors: Unlinked NS2B-NS3 protease assay (AID 1347159). Also: nearly all actives have a fitted effect of over 60% in size. Particulars: Recombinant ZIKV NS2B-NS3 protease, Rhodamine110 substrate fluorescence; series mostly up to 107 µM. The essentials: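 Buffer 10 mM Tris-HCl pH 8.0, 0.01% Tween 20. Unlinked protease 25 nM; compound preincubation 15 min, RT, protected from light. Substrate Rhod110, 1.5 microM; ~15% conversion in 15 min.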

In assay [4] the test system is Zika virus NS2B-NS3 protease (linked construct). Put plainly: Primary screen NINDS Rhodamine qHTS for Zika virus inhibitors (AID 1347160). Also: nearly all actives have a fitted effect of over 55% in size. Particulars: purified NS2B-NS3 protease, Rhodamine110 substrate fluorescence; series mostly up to 57.1 µM. The essentials: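 Aprotinin served as in-plate control. Conditions: 25 nM linked NS2B-NS3, pH 8.0 Tris buffer, titrated compounds, 15 min preincubation and 15 min reaction with 1.5 microM Rhod110 substrate at room temperature.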

For assay [5], the target named is Protein phosphatase 1D (Homo sapiens) (UniProt O15297). Put plainly: RapidFire Mass Spectrometry qHTS Assay for Modulators of WT P53-Induced Phosphatase 1 (WIP1) (AID 1347424). Particulars: WIP1 dephosphorylation of phosphopeptide, RapidFire MS; series mostly up to 63 µM. Put shortly: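 RapidFire MS readout of dephosphorylated VEPPL-S-QETFS product, with 1 uM isotope-labelled peptide standard. Reaction: 10 nM WIP1, 2 uM phosphopeptide substrate, 5 min, room temperature, after 1 h compound preincubation; stopped with 0.5% formic acid.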
Chain of Protein phosphatase 1D (Homo sapiens) (O15297 whole entry, looked up): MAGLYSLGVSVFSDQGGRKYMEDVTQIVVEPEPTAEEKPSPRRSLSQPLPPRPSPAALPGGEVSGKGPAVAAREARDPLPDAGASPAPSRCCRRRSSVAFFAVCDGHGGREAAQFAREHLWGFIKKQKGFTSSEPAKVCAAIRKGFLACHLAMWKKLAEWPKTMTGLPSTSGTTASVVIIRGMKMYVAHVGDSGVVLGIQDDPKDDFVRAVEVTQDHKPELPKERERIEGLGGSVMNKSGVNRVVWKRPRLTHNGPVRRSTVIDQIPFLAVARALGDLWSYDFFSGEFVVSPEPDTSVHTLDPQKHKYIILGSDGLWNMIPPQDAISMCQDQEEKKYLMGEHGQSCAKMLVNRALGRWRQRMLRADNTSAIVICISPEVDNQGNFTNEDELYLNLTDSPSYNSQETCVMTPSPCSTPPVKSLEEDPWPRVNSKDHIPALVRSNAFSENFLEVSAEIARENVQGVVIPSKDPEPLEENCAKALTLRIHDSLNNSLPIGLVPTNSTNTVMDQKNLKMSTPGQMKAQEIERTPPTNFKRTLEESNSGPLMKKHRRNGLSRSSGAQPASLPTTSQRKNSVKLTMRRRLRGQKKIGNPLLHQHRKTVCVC

The nature of assay [6]: Primary qHTS for inhibitors of La Crosse Virus (LACV) - induced cell death in SH-SY5Y cells (AID 1508616).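 Also: top concentration of the series differs between compounds; higher means more rescue of cells from virus-induced death.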 The settings on record: SH-SY5Y LACV cytopathicity rescue, ATP luminescence, 6 d; series mostly up to 4.29 µM. The essentials:
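Cytopathicity rescue screen: compounds pinned onto SH-SY5Y cells, which are then infected with LACV (MOI 0.01) and held 6 days at 37C. Percent activity is scaled between infected DMSO control and uninfected DMSO control.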

The nature of assay [7]: qHTS to identify inhibitors of the type 1 interferon - major histocompatibility complex class I in skeletal muscle: primary screen against the NCATS Mechanism Interrogation Plate v5.0 (MIPE) Libary (AID 1347411). Also: nearly all actives have a fitted effect of over 65% in size. Also: potency is read from the fitted curve at half-maximal effect. Particulars: iHSKM cells + IFN-b, HiBiT-tagged MHC-I luminescence, 24 h; series mostly up to 45.8 µM. Put shortly: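 HLA-B HiBit myoblasts, dexamethasone-free medium + 4 ng/ml IFN-b, 24 h compound, 11-pt 1:3 from 46 uM final. Readout: Nano-Glo HiBiT lytic luminescence after 10 min lysis, RT.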

A short description of assay [8]: Vero cells viability qHTS for Zika virus inhibitors (AID 1347167). The settings on record: cytotoxicity counter-screen (Zika); series mostly up to 45.9 µM. The essentials: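 qHTS titration; 24-48 h compound exposure, 37 degrees C/5% CO2; DMEM, 4% FBS; CellTiter Glo ATP luminescence.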
Assay [9] in a line: Tertiary RLuc qRT-PCR qHTS assay for Zika virus inhibitors (AID 1347169). Also: top concentration of the series differs between compounds; nearly all actives have a fitted effect of over 55% in size. Particulars: infected Vero cells, reporter luminescence, 48-72 h; series mostly up to 45.9 µM. The essentials:
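Inhibition of ZIKV-RLuc replication in Vero cells, read as Renilla luminescence 1-1.5 hrs after live-cell substrate addition, following 48-72 hrs infection at MOI 1-2 in presence of compound.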
Background: Quantitative PCR measures a nucleic acid by following its amplification.

The nature of assay [10]: qHTS to identify inhibitors of the type 1 interferon - major histocompatibility complex class I in skeletal muscle: primary screen against the NCATS Pharmaceutical Collection (AID 1347407).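 Also: luminescence of HiBiT knocked into endogenous HLA-B as interferon-induced MHC class I level.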 The settings on record: human skeletal muscle cells, IFN-b-induced MHC-I HiBiT luminescence, 24 h; series mostly up to 45.9 µM. The essentials:
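A qHTS format is used: 8-point, 1:5 compound series with 46 uM top final concentration, applied alongside 4 ng/ml IFN-beta to HLA-B*08:01-HiBiT knock-in myoblasts. Luminescence is measured after 24 h treatment.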

Assay [11] in a line: qHTS for inhibitors of adenylyl cyclases using a fission yeast platform: a pilot screen against the NCATS LOPAC library (AID 1347410). The settings on record: S. pombe CHP2027, fbp1-GFP fluorescence, 18 h, yeast expressing mammalian AC9 and human GNAS; series mostly up to 57.5 µM. Put shortly:
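Inhibition of GNAS-stimulated AC9 activity in S. pombe was inferred from derepression of a PKA-repressed fbp1-GFP reporter, measured as cytometric fluorescence after 18 h at 30C with compounds at up to 57 µM.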

The nature of assay [12]: Validation qHTS assay for inhibitors of Activation Induced Cytidine Deaminase (AID): UDG Counterscreen signal (AID 1347427). Particulars: biochemical UDG counterscreen, fluorescence signal; series mostly up to 115 µM. Put shortly: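 Fluorescence at 560 nm excitation, 665 nm emission reports UDG signal after 250 mM NaOH (2x) addition and 30 min. Enzymes (AID 1 uM, UDG 2 U/mL, at 4/3x) preincubated 10 min with compound, then 4 h with 4x 250 nM DJC20/DJC23 substrate at room temperature.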

The target in assay [13] is Single-stranded DNA cytosine deaminase (Homo sapiens) (UniProt Q9GZX7). Put plainly: Validation qHTS assay for inhibitors of Activation Induced Cytidine Deaminase (AID): AID signal (AID 1347429). The settings on record: Recombinant AID, FRET ssDNA deamination with UDG, fluorescence; series mostly up to 115 µM. The essentials: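 AID+UDG coupled FRET deamination; cpds up to 114 uM final; DJC20/DJC23 substrate, 4 hr RT; NaOH stop, 30 min RT; read Ex 540/Em 590.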
Chain of Single-stranded DNA cytosine deaminase (Homo sapiens) (Q9GZX7 whole entry, looked up): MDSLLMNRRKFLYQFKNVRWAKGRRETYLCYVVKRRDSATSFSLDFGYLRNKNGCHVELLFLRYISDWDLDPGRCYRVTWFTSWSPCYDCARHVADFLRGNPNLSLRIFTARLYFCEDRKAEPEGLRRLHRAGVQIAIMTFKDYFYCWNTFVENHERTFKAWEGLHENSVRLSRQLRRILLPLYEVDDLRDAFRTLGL

Take `CNCC[C@H](Oc1cccc2ccccc12)c1cccs1`: in [1], the Potency entry is “inactive”. In addition, in assay [2], the result was inactive.

For `NC1(c2ccc(-c3nc4ccn5c(=O)[nH]nc5c4cc3-c3ccccc3)cc2)CCC1`, the Potency entry in assay [3] and in assay [6] was “inactive” in each case. For the same compound, the outcome in assay [4], in [5] and in assay [2] was inactive.

In the case of `CCC(=O)O[C@]1(C(=O)SCF)[C@H](C)C[C@H]2[C@@H]3C[C@H](F)C4=CC(=O)C=C[C@]4(C)[C@@]3(F)[C@@H](O)C[C@@]21C`, the Potency result in assay [1] and in assay [6] was “inactive” throughout. Also, the compound was classed as inactive in assay [5] and in [2].

`CCOC(=O)[C@H](CCc1ccccc1)N[C@H]1CCc2ccccc2N(CC(=O)O)C1=O`: the Potency entry in [1], in assay [7] and in assay [6] was “inactive” throughout. Also, the compound was called inactive in assay [5] and in assay [2].

Regarding `CCn1cc(C(=O)O)c(=O)c2cc(F)c(N3CCNCC3)cc21`, the Potency result in assay [8], in assay [9], in assay [10], in assay [7] and in assay [6] was “inactive” each time. Also, the result in assay [5] and in assay [2] was inactive.

For the compound `NC(=O)c1cccc(N)c1`, the Potency result in assay [1] and in assay [7] was “inactive” each time. Further, the result in assay [11], in assay [12] and in assay [13] was inactive.

As for `COc1cc2nc(N3CCCN(C)CC3)nc(NC3CCN(Cc4ccccc4)CC3)c2cc1OC`, in assay [1], the Potency is 27.1 µM (active). The compound was called inactive in assay [11], in [12] and in assay [13].

For the compound `COc1ccccc1OCC(O)COC(N)=O` (stereo not drawn), the Potency result in assay [1], in assay [10] and in [6] was “inactive” each time. The outcome in assay [2] was inactive.

`O=S(=O)(c1cccc2cnccc12)N1CCCNCC1`: the Potency entry in assay [1], in assay [7] and in [6] was “inactive” each time. Moreover, the call in assay [5] and in assay [2] was inactive.

Turning to `Cc1oc(=O)oc1CN1CCN(c2cc3c(cc2F)c(=O)c(C(=O)O)c2n3C(C)S2)CC1` (stereo not drawn), the Potency result in assay [1], in assay [10] and in [6] was “inactive” throughout. For the same compound, the result in [2] was inactive.

Consider `C1CCC(C(CC2CCCCN2)C2CCCCC2)CC1` (stereo not drawn), for which the Potency result in assay [1] and in assay [6] was “inactive” throughout. The call in assay [5] and in assay [2] was inactive.

For `CC(=O)CC(c1ccccc1)c1c(O)c2ccccc2oc1=O` (stereo not drawn), in assay [1], the Potency entry is “inactive”. Besides, the Potency in assay [7] was 13.1 µM (active). In addition, the outcome in assay [5] and in assay [2] was inactive.

Values taken from PubChem BioAssay (NCATS).
